Results from PubChem BioAssay AID430 (Sanford-Burnham Center for Chemical Genomics, 2006).
About 1,100 (1.7%) of roughly 63,000 compounds were called active. For the sample, actives were picked, then their nearest neighbours and some compounds at random. Results with a measured potency or affinity are listed apart. Values without a mark were called inactive. No stated cut-off is given here; in the data, active means cytotoxicity above about 50%; inactive means the rest.

assay: HPDE-C7 pancreatic duct cell viability loss – fluorescence, HTS (AID 430); details: HPDE-C7 pancreatic duct cells viability, at 10 µM, stronger effect = higher value;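 further: cells exposed to compound for 48 hours before viability readout; 0% = vehicle and 100% = reference cytotoxic drug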

SMILES | cytotoxicity
COc1ccccc1Oc1ccc(S(=O)(=O)Nc2cccnc2)cc1 | 51.5% (active)
CC(=O)c1cccc(S(=O)(=O)N(CCCO)Cc2cc3ccc(C)cc3[nH]c2=O)c1 | -3.7%
COc1ccc(-c2ccc(SCC(=O)NCc3ccco3)nn2)cc1 | -13.7%
COC(=O)c1cc2c(cc1Cl)SC(=NCCCN1CCOCC1)NS2(=O)=O | -1.2%
Cc1ccccc1Cn1c(=O)n(CCCC(=O)NCc2ccco2)c(=O)c2ccccc21 | -24.1%
COC(=O)c1ccccc1Nc1ccccc1 | -2.7%
O=C(CSc1nnc(CNC(=O)c2ccccc2F)o1)Nc1ccc2c(c1)OCCO2 | 1.1%
O=C(Nc1cc(C(F)(F)F)ccc1Cl)C1CCN(c2nnc(-n3cccc3)s2)CC1 | -14.7%
O=C(Nc1nnc(-c2cccs2)o1)c1ccco1 | -23%
CCCCN1C(=O)C(O)(CC(=O)c2c(C)n[nH]c2C)c2cc(Br)ccc21 (stereo unspecified) | 7.7%
O=C(c1coc(=O)c(Br)c1)N1CCOCC1 | -0.3%
COc1ccc(-n2nnnc2SCC(=O)c2ccc(O)c(O)c2)cc1 | 17.9%
CC1C(=O)CCC1(C(=O)O)c1ccccc1 (stereo unspecified) | 9.4%
Cc1nc(Nc2ccncc2)c2oc3ccccc3c2n1 | -28.9%
O=C(Nc1cc(=O)c2ccccc2o1)N1CCOCC1 | 11.2%
CCCc1ccc(Oc2cn[nH]c2-c2ccc(O)c(C)c2O)cc1 | 103% (active)
COC(=O)c1ccc2c(c1)N(Cc1nc(-c3ccc(Cl)cc3)oc1C)C(=O)C1CCCN21 (stereo unspecified) | -1.4%
COc1cccc(C2=CC(c3cc(OC)ccc3OC)n3nnnc3N2)c1 (stereo unspecified) | 70.3% (active)
COc1ccc(CCNC(=O)COc2nsnc2N2CCOCC2)cc1OC | -12.4%
Cc1cccc(-n2nnnc2SCC(=O)c2cc(C)n(CC3CCCO3)c2C)c1 (stereo unspecified) | -31.6%
COC(=O)c1sc(NC(=O)Cc2cccs2)nc1C | -9.1%
COc1ccc(S(=O)(=O)n2nc(OC(=O)c3ccccc3)cc2N)cc1 | 1.9%
COc1cc(C2c3c(-c4cc(C)cc(C)c4O)n[nH]c3C(=O)N2CCCO)cc(OC)c1OC (stereo unspecified) | 0.6%
O=C(C1COc2ccccc2O1)N1CCN(c2ccc(F)cc2)CC1 (stereo unspecified) | -9%
O=C(NC1CCCCC1)c1sc(=S)n2c1[nH]c(=O)c1ccccc12 | 82.6% (active)
CCSc1nnc(NC(=O)c2cc3c(s2)CCCC3)s1 | 7.4%

SMILES | cytotoxicity
CCn1c(=O)cc(OCC(=O)NCc2ccco2)c2ccccc21 | 5.8%
O=c1[nH]nnc2c1sc1nc(N3CCOCC3)c3c(c12)CCCC3 | 30.8%
O=c1[nH]cnc2scc(-c3ccc(F)cc3)c12 | -4.9%
CCOc1ccc(NC(=O)CSc2nnc(Cc3cccn3C)n2-c2ccc(OC)cc2)cc1 | -17.3%
CC(=O)NC1(c2cccc(F)c2)CCN(C(=O)Nc2ccc(C#N)cc2)CC1 | -15%
COc1cccc(C(=O)N(CN2CCCC2=O)c2ccccc2OC)c1 | -0.2%
COc1ccc(O)c(-c2cc(-c3cccs3)[nH]n2)c1 | 26.9%
CC(C)(C)OC(=O)N1CCN(c2ccc(NC(=O)c3cc4ccccc4oc3=O)cc2)CC1 | -30.1%
Cc1nc2ccccc2c2oc(C(=O)NCc3ccccn3)cc12 | 4.5%
CCCSc1nnc(NC(=O)Nc2ccccc2)s1 | 6.3%
CCOC(=O)c1c(C)[nH]c(C(=O)OCC(=O)N2CCc3ccccc32)c1C | -15.4%
O=C(CN1CCN(c2ccc(F)cc2)CC1)Nc1ccc(-n2cnnn2)cc1 | 16.2%
CCN1CCN(CCNC(=O)c2ccc(CS(=O)(=O)c3ccccc3C)o2)CC1 | -0.5%
Cc1cccc(NC(=O)C2CCN(S(=O)(=O)c3c(C)nn(C)c3C)CC2)n1 | 1.6%
COc1cc(S(=O)(=O)N2CCN(c3ccccc3)CC2)ccc1Cl | -12.6%
CCCn1c(SCC#N)nc2c(c1=O)C1(CCCC1)Cc1ccccc1-2 | 47.8%
CCc1ccc2[nH]c(=O)c(CN(Cc3ccc(OC)cc3)Cc3nnnn3CCOC)cc2c1 | 9.3%
COC(=O)c1cc2occc2n1CC(=O)Nc1ccc(OC)c(OC)c1 | -0.3%
NC(=O)COC(=O)c1ccc(S(=O)(=O)N2CCCCCC2)cc1 | 10.2%
Cc1ccc(N(CC(O)CN(C)C)S(=O)(=O)c2ccccc2)cc1 (stereo unspecified) | 3.3%
CCOC(=O)c1ccc2c(c1)nc(SC/C(O)=C(\C#N)c1nc3ccccc3[nH]1)n2CC | 16.2%
CCC(CC)C(=O)Nc1cccc(C(=O)NCc2ccco2)c1 | -24.1%
Cc1ccc2cc(CN(Cc3ccccc3)Cc3nnnn3C3CCCC3)c(=O)[nH]c2c1 | 53.3% (active)
Cc1cc(-c2csc(N)n2)c(C)n1CCc1ccccc1 | 78.3% (active)
CSc1nc(SCC(=O)NCc2ccco2)c2c3c(sc2n1)CN(C)CC3 | -9.6%
